# PubChem BioAssay AID1986 (Sanford-Burnham Center for Chemical Genomics, 2009)
# Several values for one entry are separate records, joined by “and”; a condition that tells them apart may be missing. Equal entries are not always repeated. About 890 (0.31%) of roughly 290,000 compounds were called active. Rule as the data show it: active = inhibition mostly above about 52% (no sharp cut-off); inactive = mostly below about 76%. The entries come from a sample that favours actives as a whole. The source holds several records for some structures; these can differ, active in one and inactive in another.
# Assay: cell-free HIV fusion peptide-binding blockers – biochemical, uHTS, fluorescence dequenching, primary screen (AID 1986)
# Conditions: 30 min, stronger effect = higher value
# [1] = measured here: repeat confirmation average inhibition, at 18.6 µM
Structure (SMILES),inhibition (at 20 µM),inhibition [1]
O=C(O)c1cccc(Cn2c(Cl)c(/C=N/NC(=O)c3ccccc3Cl)sc2=O)c1,6.2% (inactive),
O=S(=O)(c1ccccc1)N1CCC(Oc2ccc(-n3cnnn3)cc2)CC1,0.5% (inactive),
COc1ccccc1N1C(=O)C2C(C(=O)c3ccccc3)=NN(c3ccccc3OC)C2C1=O (centres undefined),59.5% (inactive),13.2%
COc1ccc(OC)c(/C=C2\Oc3cc(OCC(=O)N4CC(O)C[C@H]4C(=O)O)ccc3C2=O)c1 (some centres undefined),2.3% (inactive),
Cc1ccc(C(=O)NN2C(=O)/C(=C/c3cn(C)c4ccccc34)SC2=S)cc1,86.9% (active),91.3%
Cn1cccc1CC(=O)N/N=C\c1ccccc1,-0.6% (inactive),
CCOc1cc(/C=C2\C(=O)ON=C2c2ccccc2)ccc1OC,0.3% (inactive),
CCOC(=O)N1CC=C2C(C#N)=C(N)C(C#N)(C#N)[C@H](c3ccccc3OCC)[C@H]2C1,0.7% (inactive),
COc1cccc(/C=N/NC(=O)c2[nH]c(C)c(C(=O)N/N=C/c3cccc(OC)c3O)c2C)c1O,4.6% (inactive),
COc1ccc(/C=C2\C(=O)NC(=S)N2C(=O)c2ccc(F)cc2)cc1,70.6% (active),59.8%
CCOC(=O)C1CCN(C(=O)Nc2ccc3nc(C)c(C)nc3c2)CC1,0.1% (inactive),
O=C(O)/C=C\C(=O)Nc1ccccc1C(=O)NCc1ccccc1,-0.8% (inactive),
O=C(Cn1cnc2c(nnn2Cc2ccc(F)cc2)c1=O)Nc1cccc(F)c1,3.6% (inactive),
CC(C)NC(=O)CSc1nnc(-c2ccc(S(=O)(=O)N3CCCC3)cc2)n1CC1CCCO1 (centres undefined),-1.1% (inactive),
O=C(Nc1ccc(Cl)cc1)Nc1ccc2c(c1)OCO2,-0.2% (inactive),
COc1cccc(OC)c1C(=O)NC(=O)Nc1c(F)c(F)c(F)c(F)c1F,0.3% (inactive),
COc1ccc2c(n1)Sc1nc3ccccc3nc1N2,82.7% (active),
Cc1ccc(O)c(N=Cc2cc(Cc3ccccc3)cc([N+](=O)[O-])c2O)c1,58% (inactive),14.2%
NS(=O)(=O)c1ccc(-c2ccc(C=C3C(=O)c4ccccc4C3=O)o2)cc1,1.7% (inactive),
COc1ccc(NC(=S)N(Cc2cccnc2)Cc2ccco2)cc1,-0.6% (inactive),

Structure (SMILES),inhibition (at 20 µM),inhibition [1]
CC(=O)N(C(C)=O)N1C(=O)c2cccc3c(N4CCOCC4)ccc(c23)C1=O,100% (active),
Oc1cccc(C=Nc2cccc3ccccc23)c1O,36.3% (inactive),
O=C(/C=C/c1ccco1)Nc1cc(Cl)ccc1C(=O)O,74.9% (active),
CC1C(=O)N2CCCc3cc(NS(C)(=O)=O)cc1c32 (centres undefined),2.3% (inactive),
O=C1S/C(=C\C=C\c2ccco2)C(=O)N1c1ccc(O)cc1,78.1% (active),
CN1C2C=C(N(CCc3ccccc3)C(=O)c3ccc(Cl)cc3)CC1CC2 (centres undefined),-0.4% (inactive),
COCCn1c(SCc2cc(C(C)=O)ccc2OC)nc2cc(Cl)ccc2c1=O,-2.4% (inactive),
N#Cc1c(Cl)nc(SCc2ccccc2)nc1-c1ccccc1,-2.7% (inactive),
CC(C)=Cc1oc2ccc([N+](=O)[O-])cc2c1N1CCOCC1,0.3% (inactive),
O=C(O)c1ccc(Cl)c2c1C1C=CCC1C(c1ccccn1)N2 (centres undefined),-3.1% (inactive),
CCOC(=O)c1c(NC(=S)Nc2ccc(Cl)cc2)sc2c1CCN(C)C2,23.1% (inactive),
COc1cc(C=C(c2nc3ccccc3s2)c2nc3ccccc3s2)cc(OC)c1O,26.6% (inactive),
CC(=O)c1cccc(NC(=O)CSc2ccc(-c3ccc4c(c3)OCO4)nn2)c1,0.3% (inactive),
Cc1[nH]n(-c2ncc(-c3ccc(Cl)cc3)s2)c(=O)c1C(c1ccc(Cl)cc1)C(C#N)C#N (centres undefined),48.5% (inactive),
O=c1cc2c(=O)oc3cc(O)c(O)oc3c2c(O)c1O,44.6% (inactive),
COc1cc(/C=C2\SC(=O)NC2=O)ccc1Oc1ccc([N+](=O)[O-])cn1,13.1% (inactive),
CCOc1ccc(NC(=O)CN(C)C(=O)c2cccnc2SC)cc1OCC,0.9% (inactive),
COC(=O)c1cc(O)c(O)c(O)c1,11% (inactive),
Cc1ccc(OCC(=O)N/N=C\c2ccc(C)o2)c(C)c1,0.1% (inactive),
COC(=O)c1cc(S(=O)(=O)NCCc2ccc(Cl)cc2)c[nH]1,1.3% (inactive),

Structure (SMILES),inhibition (at 20 µM),inhibition [1]
O=C(N/N=C/c1ccc([N+](=O)[O-])o1)c1cn(-c2ccccc2)nc1-c1ccc(Cl)cc1,64% (active),
CC(C)(Oc1ccc(Cl)cc1)C(=O)Nc1ccncc1,-1.9% (inactive),
CCc1nnc(NS(=O)(=O)c2ccc(NC(=S)NC(=O)/C=C/c3ccccc3)cc2)s1,60.8% (active),
C=CCN1C(=O)/C(=C\C=C2\N(C)c3ccccc3C2(C)C)SC1=S,54.6% (active),
O/N=C\c1ccc2noc(-c3ccc(Cl)cc3)c2c1,0% (inactive),
Cc1ccc(CNCc2ccc3c(c2)OCO3)cc1,2.9% (inactive),
CCc1cccc(NC(=O)CN(C)S(=O)(=O)c2cccs2)c1,27.6% (inactive),
Cc1ccc2c(c1)c(N=O)c(O)n2Cc1ccc(Cl)cc1,-0.1% (inactive),
CC(CNC(=O)CCS(=O)(=O)c1cc2c(cc1Cl)NC(=O)CO2)c1ccccc1 (centres undefined),-0.3% (inactive),
COc1ccccc1NC(=O)C(C)OC(=O)C1CC(=O)N(c2ccc3c(c2)OCCO3)C1 (centres undefined),1.1% (inactive),
COCCCN(C(=O)c1ccco1)c1nc(-c2ccc(OC)cc2)cs1,2.9% (inactive),
CCN(c1ccccc1)S(=O)(=O)c1ccc(OCC(=O)Nc2cc(C)on2)cc1,-4% (inactive),
O=C(O)c1cc(-c2ccco2)nc2ccc(Br)cc12,51.2% (inactive) and 65% (active),11.6%
Cc1ccccc1-n1ncc2c1CC(C)(C)CC2NC(=O)CCCN1CCCC1=O (centres undefined),0.2% (inactive),
CCOc1cc(/C=C2\C(=N)N3N=C(S(=O)(=O)CC)SC3=NC2=O)ccc1OC(=O)c1ccco1,60.6% (active),
COC(=O)c1cc2ccccc2c(-c2c(OC)c(C(=O)OC)cc3ccccc23)c1OC,-0.9% (inactive),
Cc1ccc(-c2csc(NC(=O)c3ccco3)n2)cc1C,2% (inactive),
Cc1ccc(C(=O)NN2C(=O)/C(=C/c3cccn3C)SC2=S)cc1,24.4% (inactive),
O=C(Cc1cccs1)N/N=C/C=C/c1ccco1,31.2% (inactive),
